In PubChem BioAssay (NCI):
About 83,000 compounds went through this panel and 20% of them were active in at least one assay; those are over-represented in the sample as a whole.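 For each line, cells grew in 96-well plates with the test compound present at a single concentration for 48 hours.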 Active and inactive are the calls of the source. How the source made its calls: active means growth percent below 10; inactive means the rest.

Columns and labels:
Assay in all cases: NCI-60 one-dose screen, 48 h (100 = growth as untreated, 0 = no growth, -100 = all killed)
Settings in all cases: 10 µM
[1] = test system: HCT-15 colon
[2] = test system: HT29 colon
[3] = test system: SNB-75 CNS
[4] = test system: SNB-19 CNS
[5] = test system: U251 CNS
[6] = test system: PC-3 prostate
[7] = test system: SK-MEL-5 melanoma
[8] = test system: UACC-62 melanoma
[9] = test system: LOX IMVI melanoma
[10] = test system: SK-MEL-28 melanoma

Measured: growth

C=C1C(=O)O[C@H]2[C@H]1CC/C(COC(=O)OCCCCCOC(=O)OC/C1=C/CC[C@@]3(C)O[C@H]3[C@H]3OC(=O)C(=C)[C@@H]3CC1)=C\CC[C@@]1(C)O[C@@H]21
active: [1] -87.7% | [2] -85.6% | [5] 4.2% | [6] -25.9% | [7] -78.8% | [8] -26.4% | [9] -90.1% | [10] -11%
inactive: [3] 80.3% | [4] 25.7%

CN1CCN(c2nc(-c3cccnc3)nc3sc4c(c23)CCCCCC4)CC1
inactive: [1] 93.2% | [2] 91.3% | [3] 67.4% | [4] 101% | [5] 72.3% | [6] 66.7% | [7] 87.9% | [8] 103% | [9] 78.6% | [10] 99.7%

O=C(N/N=c1/ccoc2cccnc12)N1CCN(c2ncccn2)CC1
inactive: [1] 24.9% | [2] 34.6% | [3] 70.7% | [4] 35% | [5] 17.9% | [6] 26.2% | [9] 18.1% | [10] 48.4%
active: [7] -36.8% | [8] 7.9%

Cc1ncc([N+](=O)[O-])n1CCOc1ccc(C(=O)/C=C/c2ccc(C(F)(F)F)cc2)cc1
inactive: [1] 38.1% | [2] 29.7% | [3] 60.1% | [4] 69.7% | [5] 51.7% | [6] 50.6% | [7] 78.4% | [8] 67.5% | [9] 57.3% | [10] 88.2%

O=[N+]([O-])c1ccc2c(c1)Cc1cc(I)ccc1-2
inactive: [1] 108% | [2] 91.6% | [3] 106% | [4] 109% | [5] 96% | [6] 101% | [7] 97.1% | [8] 108% | [9] 116% | [10] 111%

N#CCC1CCCC1
inactive: [1] 99.7% | [2] 105% | [3] 78.7% | [4] 98.8% | [5] 97.4% | [6] 87.9% | [7] 104% | [8] 99.4% | [9] 97.2% | [10] 97.6%

CCOC(=O)C1=C(Nc2ccc(OC)cc2)C(N)=NC1=N
inactive: [1] 22% | [2] 11.7% | [3] 51.9% | [4] 66.8% | [5] 51.7% | [6] 40.5% | [7] 21.5% | [8] 30.4% | [9] 52% | [10] 67.3%

COCCOC(=O)NC(=O)Nc1ccc(/C(=N/O)c2ccc(Cl)cc2)cc1
active: [1] 9.7% | [2] -20.5% | [7] -17.2%
inactive: [3] 19.9% | [4] 31.4% | [5] 17.9% | [6] 26.1% | [8] 15.7% | [9] 22.5% | [10] 69.1%

Cc1nc2sccn2c1-c1csc(Nc2cccc(Cl)c2C)n1
inactive: [1] 46.4% | [2] 31% | [3] 77.5% | [4] 77.1% | [5] 60.8% | [6] 53.1% | [7] 16.5% | [8] 53.3% | [9] 61.4% | [10] 59.7%

c1ccc(CNc2nc(Nc3ccc(-c4nc5ccccc5[nH]4)cc3)c3cn[nH]c3n2)cc1
inactive: [3] 33% | [4] 36.3% | [6] 11.8%
active: [1] 0.22% | [2] -13.9% | [5] -19.8% | [7] -96.4% | [8] -40.9% | [9] -42.1% | [10] -8.67%

CS(=O)(=O)Nc1ccc(OCc2nnc(-c3ccc(Cl)cc3)o2)c(F)c1
inactive: [1] 88% | [2] 105% | [3] 82.7% | [4] 93.5% | [5] 99% | [6] 91% | [7] 92.3% | [8] 83.7% | [9] 82.9% | [10] 102%

Clc1cc(Cl)c(OCCCCCCN2CCNCC2)c(Cl)c1
inactive: [3] 52.7% | [4] 49.8% | [6] 46.1%
active: [1] -32% | [2] -34.1% | [5] 8% | [7] -15.6% | [8] -54.4% | [9] -66.2% | [10] -12.6%

C=C[C@]1(C)C=C2C(=O)[C@@]3(O)OC(=O)[C@@]4(CCCC(C)(C)[C@H]34)[C@@]2(O)CC1
inactive: [4] 26.5%
active: [1] -30.5% | [2] -2.72% | [3] -78.8% | [5] -94% | [6] -74.7% | [7] -99.1% | [8] -87.2% | [9] -96.7% | [10] -98.8%

CCOC(=O)c1c(C)n(-c2ccc(Cl)cc2)c2ccc(OC(=O)/C=C/c3ccccc3)cc12
inactive: [1] 60.8% | [2] 66.1% | [3] 66.6% | [4] 89.7% | [5] 83.2% | [6] 67.7% | [7] 79.1% | [8] 68.1% | [9] 91.4% | [10] 81.9%

CNC(=O)c1cc(Oc2ccc(NC(=O)Nc3ccc(Cl)c(C(C)(C)C)c3)c(F)c2)ccn1
inactive: [1] 38.9% | [2] 25.9% | [3] 104% | [4] 60% | [5] 52% | [6] 37.7% | [8] 16% | [9] 16.6% | [10] 34.8%
active: [7] -23.2%

COc1cc(C2C=C(c3ccc(Cl)c(Cl)c3)N=C3SC(C)=CN32)cc(OC)c1OC (stereo not given)
inactive: [1] 64.8% | [2] 53.1% | [3] 81.7% | [4] 79.5% | [5] 51.2% | [6] 59.2% | [7] 83.9% | [8] 85.8% | [9] 41.3% | [10] 102%

C=CCn1c(C)nc2cc(Nc3nc(Nc4ccc5nc(C)n(CC=C)c5c4)c4ccccc4n3)ccc21
active: [1] -76.2% | [2] -69.4% | [3] -96.7% | [4] -66.1% | [5] -90.7% | [6] -91.7% | [7] -95.2% | [8] -83.3% | [9] -83.3% | [10] -88%

CN1/C(=C\C(I)C(I)C2=[N+](C)c3ccccc3C2(C)C)C(C)(C)c2ccccc21 (stereo not given)
active: [2] 4.84% | [5] 7.67% | [6] 5.52% | [7] -97.4%
inactive: [1] 13.8% | [3] 14.5% | [4] 18.9% | [8] 19.4% | [9] 12% | [10] 28.5%

CCc1ccc(Nc2cc(C)nc3nc(C)nn23)cc1
inactive: [3] 29.6% | [4] 15.4%
active: [1] -3.95% | [2] -76.3% | [5] -98.9% | [6] 1.4% | [7] -97.8% | [8] -99.1% | [9] -98.2% | [10] -98%

NC1CCC(Nc2nc(NCc3cc(Cl)ccc3O)c3ncn(C4CCCC4)c3n2)CC1 (stereo not given)
active: [1] -10.1% | [2] -16.9% | [3] -85.8% | [4] 9.87% | [5] -22.8% | [6] -8.24% | [7] -93.7% | [8] -58.8% | [9] -73.7% | [10] -44.7%

COc1ccc(-c2ccccc2)cc1C(=O)c1ccc(-c2ccccc2)cc1
inactive: [1] 63.1% | [2] 41.8% | [3] 87.5% | [4] 81.3% | [5] 77% | [6] 71.6% | [7] 73.1% | [8] 62.2% | [9] 77% | [10] 76.5%

Fc1cc(-c2ncc(-c3cc(F)c(F)c(F)c3)c(NC3CCCCCC3)n2)cc(F)c1F
inactive: [1] 97% | [2] 115% | [3] 85.7% | [4] 99.7% | [5] 83.4% | [6] 90.6% | [7] 98.1% | [8] 89.4% | [9] 102% | [10] 98.4%

COc1ccc(/C=C(\c2cc(OC)c(OC)c(OC)c2)c2nnc(-c3cccs3)o2)cc1
inactive: [1] 103% | [2] 90.7% | [4] 52.3% | [5] 55.7% | [6] 81.7% | [7] 64.6% | [8] 78.1% | [9] 92.8% | [10] 69.7%
active: [3] -10.5%

Cc1nc(N)sc1Sc1nc2ccc(Cl)cc2c(=O)n1-c1ccc(Oc2ccccc2)cc1
inactive: [1] 55.4% | [2] 55.9% | [3] 96% | [4] 69.4% | [5] 77.2% | [6] 48.9% | [7] 76.1% | [8] 63.9% | [9] 75.5% | [10] 95.1%

C/C(=N\NC(=S)N1CCCC1)c1ccccn1
inactive: [1] 31% | [2] 26.3% | [3] 39.2% | [4] 20.3% | [6] 24.7% | [10] 24.3%
active: [5] 4.05% | [7] 4.15% | [8] -35.9% | [9] 1.56%

N=C(N)c1ccc(-c2ccc(-c3ccccc3)s2)s1
active: [1] -36.4% | [2] -70.1% | [3] -6.07% | [5] -74.6% | [6] -26% | [8] -84.9% | [9] -69.2% | [10] -95.9%
inactive: [4] 10% | [7] 14.5%

FC(F)(F)c1ccc(-c2cnc(Cl)nc2NCc2cc(C(F)(F)F)cc(C(F)(F)F)c2)cc1
active: [1] 8.09% | [6] 4.94% | [8] 6.65% | [9] -8.46%
inactive: [2] 21.3% | [3] 27.2% | [4] 14.8% | [5] 10.7% | [7] 77.3% | [10] 46%
